PG9 binder: small molecules binding HIV-1 gp120 antibody PG9; TR-FRET gp120-PG9 antibody binding; inhibition, % at 6.7 µM; AID 624416; 360,000 tested, 0.43% active; in the data active = inhibition above about 8.5%
NR1D1 modulator: Rev-erb alpha (human) modulation. P20393. Rev-erbα–FITC-DNA binding, fluorescence polarization, 90 min. activity, % at 10 µM. 370,000 tested, 0.79% active;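 active = activity above about 14%, limit read from the data; passing the limit was not always enough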
PP5 inh: blocks human protein phosphatase 5 activity; P53041; purified PP5c, OMFP substrate fluorescence; inhibition, % at 6.7 µM; 320,000 tested, 0.18% active;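 active = inhibition above the campaign's mean inhibition across all tested compounds plus 3 SD, cut at about 9.5% in these data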
GASC-1 inh: blocks human GASC-1 demethylase activity. Q9H3R0. inhibition, % at 2.35 µM. GST-JMJD2C(1-420) H3K9me3 demethylation, DELFIA europium. 330,000 tested, 0.069% active;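 active = more than half of a compound's replicate wells show inhibition beyond 50%, single wells judged on their own value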;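 note: signal counts dimethyl H3K9 product captured on neutravidin plate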
PP1 inh: blocks human PP1-alpha phosphatase, a PP5 counter-screen; inhibition, % at 6.7 µM; 320,000 tested, 0.9% active; P62136; purified PP1alpha, OMFP fluorescence;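 active = inhibition above the mean inhibition of all tested compounds plus 3 SD, computed separately for each screening campaign, cut at about 15% in these data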
Target sequence (P62136 whole entry, looked up): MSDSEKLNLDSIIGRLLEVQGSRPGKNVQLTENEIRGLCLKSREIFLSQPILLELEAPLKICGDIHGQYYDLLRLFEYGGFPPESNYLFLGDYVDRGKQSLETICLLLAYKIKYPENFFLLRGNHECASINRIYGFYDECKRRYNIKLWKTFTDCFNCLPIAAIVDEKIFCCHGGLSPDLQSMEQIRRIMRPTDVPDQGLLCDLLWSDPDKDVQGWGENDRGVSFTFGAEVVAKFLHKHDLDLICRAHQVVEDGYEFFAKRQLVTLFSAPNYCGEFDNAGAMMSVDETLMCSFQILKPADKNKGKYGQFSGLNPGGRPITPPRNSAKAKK
proKLK7 act: activates the human kallikrein-7 zymogen; purified proKLK7, EDANS-DABCYL substrate fluorescence; 100% is mature enzyme control, 0% vehicle; activation, % at 7 µM; 370,000 tested, 0.9% active;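 active = activation above the mean of all tested compounds plus 3 SD, computed per campaign excluding outliers beyond control limits, cut at about 13% in these data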
Target sequence (P49862 whole entry, looked up): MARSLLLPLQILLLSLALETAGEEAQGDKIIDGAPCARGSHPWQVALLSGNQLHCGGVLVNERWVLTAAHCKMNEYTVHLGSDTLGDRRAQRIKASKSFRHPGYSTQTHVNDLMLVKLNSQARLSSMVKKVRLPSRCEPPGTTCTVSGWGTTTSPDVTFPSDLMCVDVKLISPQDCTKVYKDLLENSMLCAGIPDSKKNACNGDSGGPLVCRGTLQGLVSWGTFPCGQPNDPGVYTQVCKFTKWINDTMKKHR
proKLK7 act conf: confirmation of human kallikrein-7 zymogen activators | shares compounds with proKLK7 act | purified proKLK7, EDANS-DABCYL substrate fluorescence; scaled: vehicle 0, mature enzyme 100 | activation, % at 7 µM | 3,200 tested, 68% active | AID 686949;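 active = activation, as change over the incubation, above the mean of all tested compounds plus 3 SD, cut at about 13% in these data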
EDANS interfere: counter-screen for kallikrein-7 activators: EDANS-DABCYL optical interference | shares compounds with proKLK7 act | EDANS-DABCYL substrate fluorescence interference, no enzyme, 4 h; solvent 0%, active enzyme control 100% | activation, % at 7 µM | 3,200 tested, 80% active | AID 686952;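 active = activation above the all-compound mean plus 3 SD, ignoring values outside control-based bounds, cut at about 4.8% in these data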;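 note: value is the 4 h activation minus the activation read at time zero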
K7 EDANS ctr: counter-screen for kallikrein-7 activators: EDANS-DABCYL interference, dose response; EC50, µM; EDANS-DABCYL peptide fluorescence interference, no enzyme; shares compounds with proKLK7 act; 250 tested, 20% active;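 active = compounds that raise the fluorescence signal in this interference counterscreen, with EC50 at or below 10 µM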;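 note: intact quenched peptide substrate alone read at 355 nm excitation and 520 nm emission; signal is fluorescence gain from T0 to T4 after four hours at room temperature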
Hits are given with their value; . = inactive; / = not tested or not shown. Shown are actives, neighbours in structure and some others; about 2.8% of the full set was active somewhere.

SMILES	PG9 binder	NR1D1 modulator	PP5 inh	GASC-1 inh	PP1 inh	proKLK7 act	proKLK7 act conf	EDANS interfere	others
CC(C)C[C@@H]1COc2cc(Br)ccc2S(=O)(=O)N1Cc1cn(Cc2ccc(Cl)cc2)nn1	/	.	/	/	/	.	/	/
c1ccc2nc3c(nc2c1)OCC1CCCCN31 (centres undefined)	.	.	.	.	.	16	18	28
COc1cc([N+](=O)[O-])ccc1NC(=O)CN1CCc2cc(OC)c(OC)cc2C1	.	.	/	.	/	25	.	.
C[C@H](O)[C@@H]1C(=O)N2CCc3c([nH]c4c(-c5ccccc5)cccc34)[C@@H]2C[C@@H]1N(C)C(=O)c1cc(Cl)cc(Cl)c1	.	.	/	/	/	.	/	/
Cc1cc2c3c(ccc(C)c3n1)N=CN2c1ccccc1	.	.	.	.	.	62	.	4.8
O=C1/C(=C/c2cccc(F)c2)Oc2cc(O)ccc21	.	.	.	.	.	21	56	79
CC(C)[C@H](NC(=O)C1CC1)C(=O)N1CCC[C@H]1C(=O)NCc1ccccc1	.	.	/	/	/	.	/	/
O=c1oc2ccccc2cc1-c1cn2ccccc2n1	.	.	.	.	.	.	/	/
COc1cc(OC)c(/C=N/n2c(C)nnc2C)c(OC)c1	.	.	.	.	.	16	.	.
NC(=O)c1ccc(OCC(F)(F)C(F)(F)C(F)(F)C(F)(F)C(F)(F)C(F)F)cc1	.	.	.	.	.	.	/	/
COc1ccc(-c2cc(C(F)F)n3ncc(C(=O)n4ccnc4C)c3n2)cc1	.	.	.	.	.	13	169	167
Cc1cc(NC(=O)c2cc(-c3ccccn3)nc3ccccc23)no1	.	.	.	.	.	.	/	/
CC(=O)Nc1cccc(C(=O)Oc2cccc(C)c2)c1O	.	.	.	.	.	40	48	51
CS(=O)(=O)c1ccc2nc(NC(=O)c3ccc(=O)[nH]c3)sc2c1	.	.	.	.	.	.	/	/
COC(=O)C1CN(CCc2ccccc2)CCS(=O)(=O)N1Cc1ccccc1 (centres undefined)	/	.	/	/	/	.	/	/
Nc1ccc2nc(-c3ccc(Cl)cc3)[nH]c2c1	.	.	.	.	.	66	64	66
O=C(NCCc1ccccc1)c1coc(=O)c(Br)c1	.	.	/	.	/	14	32	26	K7 EDANS ctr=.
CCCCN1CC(COCc2ccccc2)Oc2cccc(N3CCCCC3)c2S1(=O)=O (centres undefined)	.	.	/	/	/	.	/	/
COc1ccc(C(=O)Nc2cccc(NC(=O)c3cccs3)c2)cc1OC	.	.	.	.	.	35	22	29
O=C(NCCCCC(NC(=O)c1ccccc1)C(=O)O)OCc1ccccc1 (centres undefined)	.	.	/	/	/	.	/	/
CNc1cncc(-c2ccc(S(C)(=O)=O)cc2)n1	.	.	/	/	/	85	66	65
Cc1c(C)c2c(OCC(=O)NCC(=O)NCC(=O)O)cc3c(c2oc1=O)CCC(C)(C)O3	.	.	.	.	.	57	79	79
COc1ccc(C2=NCCc3cc(OC)c(OC)cc32)cc1OC	.	.	.	.	.	17	.	11
CCOC(=O)CSc1nc2nc(Cl)c(Cl)nc2[nH]1	.	.	/	/	/	36	30	31
CCCCNS(=O)(=O)c1ccc(OC)c(C)c1	.	.	.	.	.	.	/	/
SMILES	PG9 binder	NR1D1 modulator	PP5 inh	GASC-1 inh	PP1 inh	proKLK7 act	proKLK7 act conf	EDANS interfere	others
CNS(=O)(=O)c1ccc2c3c(cccc13)C(=O)N2	.	.	/	.	/	49	61	72
CNc1cncc(-c2ccc(CN3CCOCC3)cc2)n1	.	.	/	/	/	82	67	78
O=C(NC1=NCCS1)c1cc(-c2cccs2)nc2ccccc12	.	.	.	.	.	35	.	.
Nc1ccc2nc(-c3cc(Cl)c(N)c(Cl)c3)[nH]c2c1	.	.	.	.	.	24	21	13	K7 EDANS ctr=.
O=C1CCC[C@H]2C[C@H](NCc3cccc(Cl)c3)CC[C@]23CCCN13	/	.	/	/	/	/	/	/
CNc1cncc(-c2ccc(CN(C)C)cc2)n1	.	.	/	/	/	116	72	82
Cn1c(N)c(C(=O)COC(=O)C2(c3ccc(F)cc3)CCCC2)c(=O)n(C)c1=O	.	.	.	.	.	.	/	/
O=C(NC(CO)(CO)CO)c1coc(=O)c(Br)c1	.	.	.	.	.	41	54	54
CCn1c(SCc2nc(-c3ccccc3)no2)nnc1-c1cccs1	.	.	.	.	.	.	/	/
Cc1cc(=O)oc2n[nH]c(-c3ccccc3)c12	.	.	.	.	.	.	/	/
Cc1nc(Cl)c2c(n1)NC1=C(O2)C(=O)CCC1	.	.	.	.	.	22	18	22
COc1ccc(C2Nc3ccccc3NC3=C2C(=O)CC(C)(C)C3)cc1 (centres undefined)	.	.	.	.	.	.	/	/
CCN(Cc1ccccc1)S(=O)(=O)c1ccc(C(=O)N(CCCN(C)C)c2nc3cc4c(cc3s2)OCO4)cc1	.	.	.	.	.	.	/	/
O=C(NCc1ccccc1)[C@@H]1CCCN1C(=O)[C@H]1CCCN1C(=O)c1ccc(F)cc1F	.	.	/	/	/	.	/	/
COc1cccc(Cn2cc(COC(=O)N(C)Cc3ccccc3)nn2)c1	/	.	/	/	/	.	/	/
Cc1c(C)c2c(OCC(=O)O)cc3c(c2oc1=O)CCC(C)(C)O3	.	.	.	.	.	33	61	73
Cn1c(=O)c2[nH]c(-c3ccccc3)c(O)c2n(C)c1=O	.	.	.	.	.	17	41	40
Cc1cc2c(s1)c1cnn(Cc3cc(F)ccc3F)c(=O)c1n2C	/	.	/	/	/	/	/	/
CCN(CC(=O)NCc1cccs1)C(=O)/C=C/c1cc(OC)ccc1OC	.	.	.	/	.	67	71	71
Cn1c(=O)c2[nH]c(-c3ccccc3Cl)c(O)c2n(C)c1=O	.	.	.	.	.	58	71	77
CNc1cncc(-c2ccoc2)n1	.	.	/	/	/	20	28	30
CCOc1ccc(/C(CCC(=O)O)=N/NC(=S)NC(C)C)cc1	.	.	.	.	.	.	/	/
Cc1ccc(S(=O)(=O)c2nnn3c2nc(NCCCN2CCCC2=O)c2ccccc23)cc1C	.	.	.	.	.	.	/	/

Compound activity: PubChem BioAssay, several laboratories
